# Experimental data from ChEMBL document CHEMBL3988442, “University of Dundee, Small-Polar-MMV Screening Library” (2021).
# Biological target: AMP-activated protein kinase, AMPK (Homo sapiens) (UniProt P54646+O43741+P54619+Q9UGJ0+Q9Y478+Q13131+Q9UGI9)
# Experiment: AMP-dependent Kinase enzyme assay. An in vitro enzyme assay that detects ADP turnover that is directly proportional to AMPK activity. This uses naive AMPK that is activated during the assay with MK-8722
# Type: functional
# Parameters: scale not given: direction of the effect not stated beside the values
# Details: 30 µM
row,SMILES,Percent Effect [%]
1,CS(=O)(=O)c1ccccc1NC(=O)N[C@@H]1c2ccccc2C[C@@H]1O,6.87
2,CCNC(=O)c1ccc(NC2CCOC3(CCCC3)C2)nn1 (centres undefined),2.07
3,CNc1ccc(C)cc1C(=O)N1CCCC2(CCNC2)C1 (centres undefined),10.4
4,Cc1nnc(CN(C)CC(=O)NCCc2ccc(F)cc2)n1C,5.73
5,Cn1cc(C(=O)NCCc2ccc(OC3CCCC3)cc2)ccc1=O,0.292
6,CCc1c(C)nc2cc(-c3nccn3C)nn2c1N1CCCC(CO)C1 (centres undefined),26
7,CC(NC(=O)Nc1ccc(-c2csnn2)cc1)C(=O)NC(C)(C)C (centres undefined),-8.32
8,COc1cc(NCCCSc2nnc(C)s2)ncn1,13.7
9,Cn1ccnc1CN1CCN(Cc2cc(-c3ccccc3)no2)CC1,-2.31
10,Cn1cc(S(=O)(=O)NCc2ccsc2)cn1,-0.312
11,O=C(NCCc1ccccn1)N1CCOC(c2ccccc2Cl)C1 (centres undefined),-1.2
12,CN(CCOc1ccccc1F)C1CCOC1=O (centres undefined),-5.42
13,Cc1cc(CN(CC(N)=O)CC(C)C)on1,-2.52
14,N#CC1COCCN1C(=O)c1ccc2[nH]ccc2c1 (centres undefined),7.92
15,CCc1ccc(C(=O)NC2CCCN(c3ccn(C)n3)C2=O)o1 (centres undefined),-0.669
16,CN(CCCO)C(=O)c1ccc2c(c1)nc(N1CC[C@H](O)C1)n2C,6.47
17,CNC(=O)c1cn2cc(-c3cccc(Cl)c3)n(CC3CC3)c(=O)c2n1,-3.37
18,CCc1noc(C(C)Sc2nnc(C3CC3)n2CC(N)=O)n1 (centres undefined),-8.4
19,COc1ccc(OC)c(-c2cc(C(=O)NCC3(CO)CC3)n(C)n2)c1,-3.88
20,O=C(CC1CCCC1)NCCNCc1cccc2c1OCCO2,-3.45

row,SMILES,Percent Effect [%]
1,Cc1ccc(C(=O)NC2CCCN(C)C2)c(=O)[nH]1 (centres undefined),-3.1
2,CC1CCN(C(=O)CCN2Cc3ccccc3C[C@H]2C(N)=O)C1 (some centres undefined),-7.65
3,Cc1cc(NCCc2cnccn2)nc(-c2ccccc2O)n1,19.4
4,Cc1cc(CN2CCC(C3CCN(CCc4ccccc4)C3)CC2)[nH]n1 (centres undefined),-5.07
5,CC(C)(CN1CCC2(CCCNC2)C1)N1CCOCC1 (centres undefined),-0.439
6,CN(Cc1ccc([S+](C)[O-])cc1)c1cncc(Br)c1 (centres undefined),13.9
7,N#Cc1ccc(CNCCc2cc(F)cc3c2OCOC3)cc1,4.17
8,CCC(C)(CC(=O)OC)NCc1cc(C)on1 (centres undefined),-1.46
9,Cc1cc(C(=O)Nc2ccc(OCCN3CCN(C)CC3)cc2)[nH]n1,14.7
10,COc1ccnc(CNc2nc(C)nc(C)c2C)c1,-6.37
11,Cc1ccnn1CCN1CCCC2(CCC(=O)N(C3CCCC3)C2)C1 (centres undefined),15.1
12,Cc1cc(C(=O)N2CC[C@](C)(O)[C@H](C)C2)c(C)n1C,-6.41
13,Cc1cc(N(C)C)nc(N2CCn3c(nnc3C3CC3)C2)n1,-2.99
14,O=C(NCCc1ccncc1)c1cccc(S(=O)(=O)NC2CC2)c1,-4.52
15,CCCn1ccnc1-c1cccc(NC(=O)[C@H]2CCC(=O)N2)c1,11.3
16,CCc1ncc2c(n1)CN(c1cc(NC3CC3)nc(N)n1)C2,-118
17,COc1ccc(C(C)NCCc2ccc(NC(C)=O)cc2)cc1F (centres undefined),5.54
18,CCc1nn(C)c(Cl)c1CN1CCC2(C1)CN(C)C(=O)O2 (centres undefined),6.22
19,CC(C)OCCS(=O)(=O)N1CCN(Cc2cccn2C)CC1,-4.58
